Bead autofluor: flagged as autofluorescent in microsphere protease counterscreen | compound autofluorescence counterscreen, microsphere flow cytometry; stronger effect = higher value | fluorescence intensity (concentration not given with the values) | 360,000 tested, 3.1% active | AID 624483; in the data active means fluorescence intensity above about 16000; inconclusive means no clear call, values can overlap the other calls
MazF activator: activators of E. coli MazEF toxin-antitoxin RNase, primary screen, biochemical, fluorescence, uHTS; activation, % at 20 µM; FAM/BHQ RNA-DNA oligo cleavage fluorescence, 5 h; 350,000 tested, 0.32% active; Endoribonuclease toxin MazF (Escherichia coli (strain K12)), P0AE70; in the data active means activation above about 50%
BoNT-F LC inh: BoNT/F light chain protease inhibitors, primary screen, biochemical, flow cytometry, MLPCN library; Botulinum neurotoxin type F light chain protease (Clostridium botulinum); Multiplex microsphere protease cleavage assay; inhibition, % at 10 µM; 360,000 tested, 0.22% active; AID 588497, 2011; in the data active means inhibition above about 35%, passing the limit was not always enough; inconclusive means no clear call, values can overlap the other calls; further: plate controls were buffer without enzyme for full effect and enzyme alone for no effect
Anthrax LF prot: Bacillus anthracis LF protease inhibitors, primary screen, biochemical, multiplex microsphere, MLPCN library. Lethal factor (Bacillus anthracis), P15917. multiplex microsphere protease cleavage assay. inhibition, % at 10 µM. 360,000 tested, 0.12% active; in the data active means inhibition above about 30%; inconclusive means no clear call, values can overlap the other calls; further: plate controls were buffer without enzyme for full effect and enzyme alone for no effect
Target sequence (P15917 whole entry, looked up): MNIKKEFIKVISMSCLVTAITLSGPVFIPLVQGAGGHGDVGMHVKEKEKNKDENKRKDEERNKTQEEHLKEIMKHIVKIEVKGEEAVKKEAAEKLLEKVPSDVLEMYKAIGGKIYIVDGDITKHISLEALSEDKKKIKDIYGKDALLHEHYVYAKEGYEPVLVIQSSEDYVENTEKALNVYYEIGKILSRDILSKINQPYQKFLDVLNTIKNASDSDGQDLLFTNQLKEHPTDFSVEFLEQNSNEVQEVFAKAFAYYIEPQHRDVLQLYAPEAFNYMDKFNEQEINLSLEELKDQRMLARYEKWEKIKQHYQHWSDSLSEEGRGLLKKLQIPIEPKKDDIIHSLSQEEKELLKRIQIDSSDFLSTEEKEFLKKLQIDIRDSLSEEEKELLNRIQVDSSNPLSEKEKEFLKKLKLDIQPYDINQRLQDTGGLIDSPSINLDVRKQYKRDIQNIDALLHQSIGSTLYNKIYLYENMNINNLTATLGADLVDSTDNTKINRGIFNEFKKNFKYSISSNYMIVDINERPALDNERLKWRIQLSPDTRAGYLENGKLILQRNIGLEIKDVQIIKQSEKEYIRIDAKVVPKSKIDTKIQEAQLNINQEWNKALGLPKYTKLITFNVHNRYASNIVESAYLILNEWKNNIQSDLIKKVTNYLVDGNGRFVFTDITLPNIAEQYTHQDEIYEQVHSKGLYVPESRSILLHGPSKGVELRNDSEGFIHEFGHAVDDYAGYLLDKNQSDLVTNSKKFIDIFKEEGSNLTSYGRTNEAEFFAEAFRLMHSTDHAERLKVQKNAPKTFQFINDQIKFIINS
BoNT-A LC inh2: BoNT/A light chain protease inhibitors, primary screen, biochemical, flow cytometry, MLPCN library. 360,000 tested, 0.17% active. multiplex microsphere protease substrate cleavage. inhibition, % at 10 µM. Botulinum neurotoxin type A light chain protease (Clostridium botulinum A str. ATCC 3502); in the data active means inhibition above about 30%; inconclusive means no clear call, values can overlap the other calls; further: plate controls were buffer without enzyme for full effect and enzyme alone for no effect
BoNTA LC inh 1: BoNT/A light chain protease inhibitors, confirmation, biochemical, flow cytometry, cherry pick 1; shares compounds with BoNT-F LC inh; multiplex microsphere protease assay; inhibition, % at 10 µM; 720 tested, 3% active; AID 602139, 2011; in the data active means inhibition above about 32%
BoNTF LC inh 1: BoNT/F light chain protease inhibitors, confirmation, biochemical, flow cytometry, cherry pick 1; shares compounds with BoNT-F LC inh; multiplex microsphere protease cleavage assay; inhibition, % at 10 µM; 720 tested, under 10 active
Anthrax LF CP1: Bacillus anthracis LF protease inhibitors, confirmation, biochemical, multiplex microsphere, cherry pick 1. shares compounds with BoNT-F LC inh. multiplex microsphere protease cleavage assay. inhibition, % at 10 µM. 720 tested, under 10 active. AID 602142, 2011
An asterisk follows results filed as active; ? = inconclusive; . = no result given. An excerpt weighted towards active compounds, which were near 3.7% of everything screened. Unless noted, how the calls were made is not given here.

SMILES	Bead autofluor	MazF activator	BoNT-F LC inh	Anthrax LF prot	BoNT-A LC inh2	BoNTA LC inh 1	BoNTF LC inh 1	Anthrax LF CP1
O=C(Nc1ccc(F)cc1)C1CCN(C(=O)NCc2ccccc2)CC1	2927	7	19	33*	2	-1	-7	-3
CC(NNC(=S)N1CCN(c2ccccn2)CC1)c1nccc2ccccc12 (stereo not given)	3337	9	2	12	12	.	.	.
CC(=O)c1ccc(S(=O)(=O)Nc2ccc(C(=O)N3CCC3)cc2)cc1	4779	5	40*	0	-2	-1	-2	-4
O=C(O)c1ccc(NC(=O)c2cccc(S(=O)(=O)Nc3ccc(C(=O)O)cc3)c2)cc1	3985	8	39*	7	3	0	4	2
COc1ccc(-c2c(C#N)c(N)nc3sc(C(=O)c4ccccc4)c(N)c23)cc1	2561	-60	7	18	44*	8	-3	5
COc1ccc(N2CC(NS(=O)(=O)c3cccs3)CC2=O)cc1 (stereo not given)	.	2	.	.	.	.	.	.
CCn1c(COc2ccccc2)nnc1SCC(=O)Nc1cc(C)ccc1OC	10154	-11	-12	-2	0	.	.	.
CCOc1ccc(NC(=O)c2[nH]c(C)c(C(C)=O)c2C)cc1	7115	4	35*	3	-1	-2	-7	-2
Cc1nc(-c2ccc(S(=O)(=O)NCc3ccccn3)s2)cs1	5899	-2	-4	-4	0	.	.	.
CCOc1ccc(NC(=S)C(C#N)=C2N(C)c3ccccc3N2C)cc1	4359	11	4	-3	0	.	.	.
CC(=O)Nc1nnc(-c2ccco2)o1	3963	-1	4	2	0	.	.	.
O=C(NCS(=O)(=O)c1ccccc1)c1ccccc1	4447	4	36*	-2	2	1	2	4
CCc1ccc(-c2cc(C(F)(F)F)n3nc(C(=O)Nc4cnn(Cc5ccc(C)cc5)c4)cc3n2)s1	11288	-12	3	0	7	3	5	3
Cc1c(OCC(=O)OC(C)(C)C)ccc2c3c(c(=O)oc12)CCC3	5189	13	-6	-1	0	.	.	.
CCNc1ccc(S(=O)(=O)N(C)C)cc1NCC(=O)Nc1ccccc1Br	4121	16	41*	-7	8	1	-5	1
Cc1ccc(NC2CCCN(C(=O)c3ccoc3)C2)cc1C (stereo not given)	4638	-13	-4	-6	-3	.	.	.
COc1ccc(OC)c(Nc2nc(NCCCN(C)C)nc(N)c2[N+](=O)[O-])c1	3678	19	?	31*	1	1	-5	-3
CC(C)C[C@H](NC(=O)N1CC(=O)Nc2ccccc21)C(=O)N1CCC(C(=O)O)CC1	5791	1	0	-2	1	.	.	.
COc1ccc(CCNC(=O)[C@@H](NC(=O)N2CC(=O)Nc3ccccc32)C(C)C)cc1OC	5224	10	-3	-1	1	.	.	.
CN(Cc1ccccc1)S(=O)(=O)c1ccc(Cl)c(C(=O)NCCCN2CCOCC2)c1	5166	1	5	5	0	.	.	.
O=C(CSc1nc(-c2ccccc2)cs1)NC(=O)NCc1ccco1	11376	7	-4	-5	-2	.	.	.
N=c1n(CCO)c2ccccc2n1Cc1ccccc1Cl	3346	-6	33	-2	1	-2	0	-1
Cc1cc(=O)oc2c(CN3CCCC3)c(O)c(Cl)cc12	3914	-3	10	30*	-3	1	-5	1
CC(C)N(Cc1nc(-c2ccccc2)no1)C(=O)c1ccc(Cl)cc1	4289	-1	-7	-5	0	.	.	.

Bioassay records (PubChem BioAssay)
